Among all 59,000 compounds or so, about 6,200 (11%) were called active. Another 9% or so got no clear call; they are omitted. No stated cut-off is given here; in the data, active means max dye-equivalent concentration above about 10 nM; inconclusive means mostly about 1.1 nM to 9.6 nM; inactive means weaker than that. For the sample, actives were picked, then their nearest neighbours and some compounds at random.

This test in a line: qHTS Assay for Spectroscopic Profiling in 4-MU Spectral Region. The following applies: compound autofluorescence, 340/450 nm, 4-MU equivalents; stronger effect = higher value. The gist of the method:
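Compounds in 100 mM Tris, pH 8.0, sat 15 min at room temperature before fluorescence was read at 340 nm excitation/450 nm emission; a per-plate six-point 4-MU standard curve converted signals to dye-equivalent concentration at each compound concentration.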
(In general: In qHTS, concentration-response curves come from the screen itself.)
Take `Cn1c(=O)c2c(nc(NCCc3ccccc3)n2Cc2ccccc2)n(C)c1=O`: the max dye-equivalent concentration result is “inactive”. In the case of `CCOCCCN1C(=O)CN(C2CCCCC2)C(=O)C1c1ccc(OCC)c(OC)c1` (configuration not stated), the max dye-equivalent concentration entry is “inactive”.

Turning to `COc1ccc(C(=O)N(Cc2ccc(N(C)C)cc2)C2CCS(=O)(=O)C2)cc1` (configuration not stated), the max dye-equivalent concentration entry was “inactive”. The value for `COc1cccc(Cn2c(=O)cnc3cncnc32)c1` was “inactive”; that for `COCCCn1c(CCC(=O)O)ccc1-c1ccc(F)cc1` was 1.6 µM (active); that for `CCC(c1nnnn1Cc1ccco1)N(CCc1ccccc1)Cc1cc2ccc(OC)cc2[nH]c1=O` (configuration not stated) was “inactive”. As for `O=C(NCc1cccs1)C1CCN(S(=O)(=O)c2ccc3c(c2)OCCO3)CC1`, the entry is “inactive”; as for `COc1ccccc1-c1cc(NCc2cccs2)ncn1`, “inactive”. Regarding `COC(=O)c1cc(C(=O)OC)cc(N2C(=O)CC(N3CCN(c4ccccc4)CC3)C2=O)c1` (configuration not stated), the max dye-equivalent concentration result is “inactive”.

In the case of `O=C(CSc1nnnn1-c1ccc2c(c1)CCC2)Nc1ccc2c(c1)OCCO2`, the max dye-equivalent concentration result is “inactive”. `CCCCSc1nnc(-c2ccc(NC(=O)CC)cc2)n1C`: the max dye-equivalent concentration entry is “inactive”. In the case of `CC[C@]1(O)C[C@@H]2CN(CCc3c([nH]c4ccccc34)[C@@](C(=O)OC)(c3cc4c(cc3OC)N(C)[C@H]3[C@@](O)(C(=O)OC)[C@H](OC(C)=O)[C@]5(CC)C=CCN6CC[C@]43[C@@H]65)C2)C1`, the max dye-equivalent concentration was 0.047 µM (active). As for `CCc1nnc(NS(=O)(=O)c2ccc(NS(=O)(=O)c3ccccc3)cc2)s1`, the entry is “inactive”; as for `C[C@H](NC(=O)OC(C)(C)C)c1nnc(SCC(=O)Nc2ccc(Br)cc2)o1`, “inactive”. As to `COCCn1c(C)cc(C(=O)CSc2ncnc3sc4c(c23)CCC4)c1C`, the max dye-equivalent concentration result is “inactive”.

Consider `CC(C)(C)n1nnnc1C(c1ccc2ncccc2c1)N1CCSCC1` (configuration not stated), for which the max dye-equivalent concentration result is “inactive”.

As for `COc1ccc(N2C(=O)CCC(C(=O)N(C)C3CCCCC3)C2c2ccc(OC)c(OC)c2)cc1` (configuration not stated), the max dye-equivalent concentration result was “inactive”. For `O=C(c1ccco1)N1CCN(C(=O)C2CC(c3ccc(Cl)c(Cl)c3)=NO2)CC1` (configuration not stated), the max dye-equivalent concentration entry was “inactive”. The value for `CC1CC(c2ccccc2)n2nc(NC(=O)c3cccs3)nc2N1` (configuration not stated) was “inactive”; that for `Cc1cc(N2CCN(Cc3ccc4c(c3)OCO4)CC2)n2ncnc2n1` was “inactive”; that for `Cc1nc(SCC(=O)Nc2cc(C)on2)c2c(C)c(C)sc2n1` was “inactive”. As for `CCc1ccc(CCC(=O)Nc2ccc(S(N)(=O)=O)cc2)o1`, the entry is “inactive”; as for `CCCCC(=O)Nc1ccc2c(c1)OCCO2`, “inactive”.

As for `O=C(OCc1cc2ccccc2[nH]c1=O)c1cccnc1`, the max dye-equivalent concentration result is “inactive”. Regarding `O=C(O)c1ccc(C(=O)c2ccccc2C(=O)O)cc1C(=O)O`, the max dye-equivalent concentration result is “inactive”. On to `CCOC(=O)N1CCN(C(=O)c2ccc3nc4cc(Cl)ccc4c(=O)n3c2)CC1`, for which the max dye-equivalent concentration is 1.3 µM (active). As for `Cn1c(=O)n(C)c2cc(C(=O)Nc3ccc4c(c3)OCO4)ccc21`, the entry is “inactive”.

(Values after PubChem BioAssay AID589 (National Center for Advancing Translational Sciences (NCATS), 2007).)
